Potency data for 65 compounds are collected here from PubChem BioAssay AID686978 (National Center for Advancing Translational Sciences (NCATS), 2013).

Out of some 420,000 compounds screened, about 64,000 (15%) were called active. Inconclusive results (about 27%) are left out. The call rests on the fitted dose curve; in most records, active means well fitted inhibition curve with a large enough effect; inconclusive means small, poorly fitted or top-dose-only effect; inactive means flat fitted curve, though single readings scatter. Not all results are given here. Entries that show only a call come without a potency.
Potency means the concentration at half of the fitted maximal effect.

A short description of the test: qHTS for Inhibitors of human tyrosyl-DNA phosphodiesterase 1 (TDP1): qHTS in cells in absence of CPT. Further: nearly all actives have a fitted effect of over 55% in size. Particulars: DT40 Tdp1-/- hTDP1 cells, no CPT, ATP luminescence, 48 h; activity change, negative = growth inhibition: at 46.2 µM (top of the series). A digest of the protocol:
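No-CPT arm: Tdp1-/-;hTDP1 DT40 cells (400/well) plus compounds, incubated ≥48 hr at 37 °C. Readout CellTiter-Glo luminescence.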
In the case of `O=C(NNC(=O)c1cnccc1C(F)(F)F)c1ccc(Cl)cc1`, the Potency entry was “inactive”.
`CC(=O)c1ccc(NC(=O)c2cc(-c3cccs3)on2)cc1`: the Potency result is “inactive”.
With `O=C(Nc1ccccc1C(=O)NCC1CCCO1)c1ccccc1F` (stereo not given) the entry was “inactive”; with `CCOC(=O)CN1C(=O)C(=O)c2cc(C)ccc21`, 14.6 µM (active); with `O=C(CSc1nnc(Nc2ccccc2F)s1)NC1CCCC1`, “inactive”.
With `COC(=O)c1[nH]c2ccccc2c1NS(=O)(=O)c1ccc(OC)cc1OC` the entry was “inactive”; with `CCOC(=O)N1CCc2c(sc3c2c(=O)n(Cc2ccccc2)c(=O)n3CC(=O)Nc2cccc(C)c2)C1`, “inactive”.
In the case of `CCOC(=O)N1CCN(C(=S)Nc2ccc(C)cc2C)CC1` it was “inactive”; in that of `CS(=O)(=O)c1ccc(Cl)c(NC(=O)COC(=O)c2ncc(Cl)c(Cl)c2Cl)c1`, “inactive”; in that of `O=C1COc2c1ccc(O)c2O`, “inactive”.
Take `COc1ccc(NC(=O)c2cccc3c2C(=O)N(CC2CCCO2)C3)cc1OC` (stereo not given): the Potency is 23.1 µM (active).
In the case of `O=C1c2ccccc2S(=O)(=O)N1CC(O)Cn1c2ccccc2c2ccccc21` (stereo not given), the Potency result was “inactive”.
In the case of `CCCOc1ccc(/C(O)=C2/C(=O)C(=O)N(CCN(C)C)C2c2ccc(OC)c(OC)c2)cc1` (stereo not given) it was “inactive”; in that of `CN(Cc1ccc(F)cc1)C(=O)CN1C(=O)c2ccccc2S1(=O)=O`, “inactive”; in that of `Cc1c(Br)c([N+](=O)[O-])nn1C(C)C(=O)Nc1nccs1` (stereo not given), “inactive”.
For `CCCn1c2ccccc2c2cnn(CC(=O)NCCCN3CCCCC3CC)c(=O)c21` (stereo not given), the Potency result is “inactive”.
With `CC(NCc1nc2ccccc2n1C)C12CC3CC(CC(C3)C1)C2` (stereo not given) the figure was 23.1 µM (active); with `O=C(N[C@@H](Cc1ccccc1)C(=O)OCc1ccccc1)c1nc[nH]c1C(=O)NC1CCNCC1`, “inactive”.
With `Cc1nnc(SCC(=O)NC(=O)NC2CCCC2)n1N` the entry was “inactive”.
In the case of `O=C(c1ccccc1F)N1CCN(S(=O)(=O)c2ccc(Br)cc2)CC1` it was “inactive”; in that of `CCc1c(SCCC(=O)O)nc2ccccc2c1C`, “inactive”; in that of `O=C(/C=C/c1ccccc1[N+](=O)[O-])OC1CCCCC1=O` (stereo not given), “inactive”.
On to `COc1cccc(N2CC(C(=O)Nc3c(C)cccc3C)CC2=O)c1` (stereo not given), for which the Potency result is “inactive”.
On to `COc1ccc(C(=O)CCC(=O)Nc2ccc(Cl)cc2)cc1`, for which the Potency entry was “inactive”.
With `O=C(CSc1ccccc1F)NC1CCS(=O)(=O)C1` (stereo not given) the entry was “inactive”; with `CCOc1cccc2cc(-c3cn4c(n3)sc3cc(C)ccc34)c(=O)oc12`, “inactive”.
In the case of `O=c1[nH]c2ccccc2n1C1CCN(CCOc2ccccc2)CC1` it was 4.11 µM (active); in that of `Cc1ccc(S(=O)(=O)N2CCOCC2)cc1C(=O)NC(=S)N(Cc1ccccc1)C(C)C`, “inactive”; in that of `COc1ccc(/C=C/C(=O)c2ccc(NS(=O)(=O)c3ccc(C)cc3)cc2)cc1O`, 20.6 µM (active).
In the case of `CCc1c(C)nc2c(OC)cccc2c1Cl` it was “inactive”; in that of `O=C(O)CN(Cc1ccco1)S(=O)(=O)c1ccc(F)cc1`, “inactive”; in that of `CCC(=O)N1CCc2cc(Br)cc(S(=O)(=O)CCC(=O)NCc3ccccc3OC)c21`, “inactive”.
As to `O=C(COC(=O)c1cc(S(=O)(=O)N2CCCCC2)ccc1Cl)NCc1ccco1`, the Potency entry is “inactive”.
For `CC(C)N(C(=O)COC(=O)c1ccccc1C(=O)N1CCN(c2ccc(F)cc2)CC1)C(C)C`, the Potency result is “inactive”.
Regarding `CCOC(=O)N1CCN(Cc2nc(N)nc(Nc3ccc(C)cc3)n2)CC1`, the Potency result is “inactive”.
With `COc1cccc(OC)c1CN(C)C(=O)c1cnccc1C(F)(F)F` the entry was “inactive”.
For `COc1ccc(C2C(=O)N(C3CCCCCC3)CC(=O)N2CCc2ccc(Cl)cc2)cc1OC` (stereo not given), the Potency was 23.1 µM (active).
In the case of `CCc1ccc(NC(=O)c2ccc(Cn3cc([N+](=O)[O-])cn3)cc2)cc1` it was “inactive”; in that of `O=c1[nH]c(/C=C\c2cccc(C(F)(F)F)c2)nc(O)c1[N+](=O)[O-]`, “inactive”.
With `O=c1cnc2cnc(Nc3ccccc3)nc2n1Cc1ccc(F)cc1` the entry was “inactive”; with `Cc1ccc(-c2cc(C(=O)NN)n[nH]2)o1`, “inactive”; with `CCC1CCCCN1C(=O)CSc1nc2c(c(=O)n(C)c(=O)n2C)n1C` (stereo not given), “inactive”.
With `CC(C)(C)CC(=O)Nc1nc(C(N)Cc2ccc(C(F)(F)F)cc2)cs1` (stereo not given) the figure was 16.4 µM (active); with `COC(=O)NNC1=CC(=O)CC(C)(C)C1`, “inactive”.
Regarding `COc1cccc(-c2cc(C(=O)N/N=C/c3ccc(OC)c(COC(C)=O)c3)c3ccccc3n2)c1`, the Potency was 2.06 µM (active).
For `Cc1cc(O)ccc1NC1=CC(=O)CC(C)(C)C1`, the Potency result was “inactive”.
With `C/C(=N\NC(=S)NC(C)C)c1ccc(C(C)(C)C)cc1` the figure was 20.6 µM (active).
In the case of `COCc1ccc(CN2CCC(Oc3ccc(C(=O)NCc4ccccn4)cc3)CC2)o1` it was “inactive”.
Take `Cc1nc2ccccc2n1C(=O)N1CCOCC1`: the Potency entry was “inactive”.
With `CCOc1ccc(CC(=O)Nc2ccc(S(=O)(=O)Nc3cc(C)on3)cc2)cc1OCC` the entry was “inactive”.
With `CC(=O)c1cc(-c2ccccc2)n(CC(=O)NC2CCCCC2)c1C` the entry was “inactive”.
In the case of `Cc1nccn1CCCNC(=O)CC1C(=O)NCCN1Cc1ccc(Cl)c(F)c1` (stereo not given) it was “inactive”.
With `Cc1csc(CN(C)C(=O)CC2C(=O)NCCN2CC(C)(C)C)n1` (stereo not given), the Potency entry is “inactive”.
In the case of `O=C(CCl)Nc1cccc(CP(=O)(c2ccccc2)c2ccccc2)c1` it was 2.59 µM (active); in that of `C/C=N/NC(=O)CCCC(=O)N/N=C/C`, “inactive”.
As for `CC(NC(=O)CCCC1CCCCC1)c1ccc(S(N)(=O)=O)cc1` (stereo not given), the Potency result was “inactive”.
In the case of `CCc1cc(CNC(=O)CC2C(=O)NCCN2CC2CCCCC2)on1` (stereo not given) it was “inactive”.
Consider `O=C(NCCc1ccccc1)c1cnc2sc(N3CCCC3)nn2c1=O`, for which the Potency is 20.6 µM (active).
With `COC(=O)C1=C(C)N(Cc2ccccc2)C(=NCCCOC(C)C)N[C@H]1c1ccccc1` the figure was 10.3 µM (active); with `Cc1ccc(S(=O)(=O)Nc2nc(C)cc(-n3nc(C)cc3C)n2)cc1`, “inactive”; with `COc1ccc(/C(O)=C2/C(=O)C(=O)N(CCCN(C)C)C2c2ccccc2)cc1OC` (stereo not given), “inactive”.
For the compound `Cc1nnc(N/N=C/c2ccccn2)[nH]c1=O`, the Potency was 2.91 µM (active).
For the compound `O=C(CC(=O)c1cccnc1)c1ccccc1`, the Potency was 20.6 µM (active).
`Cc1nn(CC(=O)NCc2ccccn2)c(C)c1[N+](=O)[O-]`: the Potency entry was “inactive”.
With `CCc1cc(=O)oc2cc(C)cc(OC(C)C(=O)O)c12` (stereo not given) the entry was “inactive”.
